Measured values reported in the supplement of paper PMC11732987, “Enantioselective OTUD7B fragment discovery through chemoproteomics screening and high-throughput optimisation” (Communications Chemistry, 2025).

Experiments:
Test in all cases: log2 ratio of Biotin-Ahx-Ub-VS probe labelling (fragment/DMSO); higher = less target engagement (more negative = stronger competition), active = hit call of the paper (q ≤ 0.05, log2 ratio ≤ -1)
Details in all cases: compound concentration: 200 uM; treatment time: 3 h
USP42 = target: T1, USP42 (UniProt Q9H9J4)
T1 sequence (whole entry): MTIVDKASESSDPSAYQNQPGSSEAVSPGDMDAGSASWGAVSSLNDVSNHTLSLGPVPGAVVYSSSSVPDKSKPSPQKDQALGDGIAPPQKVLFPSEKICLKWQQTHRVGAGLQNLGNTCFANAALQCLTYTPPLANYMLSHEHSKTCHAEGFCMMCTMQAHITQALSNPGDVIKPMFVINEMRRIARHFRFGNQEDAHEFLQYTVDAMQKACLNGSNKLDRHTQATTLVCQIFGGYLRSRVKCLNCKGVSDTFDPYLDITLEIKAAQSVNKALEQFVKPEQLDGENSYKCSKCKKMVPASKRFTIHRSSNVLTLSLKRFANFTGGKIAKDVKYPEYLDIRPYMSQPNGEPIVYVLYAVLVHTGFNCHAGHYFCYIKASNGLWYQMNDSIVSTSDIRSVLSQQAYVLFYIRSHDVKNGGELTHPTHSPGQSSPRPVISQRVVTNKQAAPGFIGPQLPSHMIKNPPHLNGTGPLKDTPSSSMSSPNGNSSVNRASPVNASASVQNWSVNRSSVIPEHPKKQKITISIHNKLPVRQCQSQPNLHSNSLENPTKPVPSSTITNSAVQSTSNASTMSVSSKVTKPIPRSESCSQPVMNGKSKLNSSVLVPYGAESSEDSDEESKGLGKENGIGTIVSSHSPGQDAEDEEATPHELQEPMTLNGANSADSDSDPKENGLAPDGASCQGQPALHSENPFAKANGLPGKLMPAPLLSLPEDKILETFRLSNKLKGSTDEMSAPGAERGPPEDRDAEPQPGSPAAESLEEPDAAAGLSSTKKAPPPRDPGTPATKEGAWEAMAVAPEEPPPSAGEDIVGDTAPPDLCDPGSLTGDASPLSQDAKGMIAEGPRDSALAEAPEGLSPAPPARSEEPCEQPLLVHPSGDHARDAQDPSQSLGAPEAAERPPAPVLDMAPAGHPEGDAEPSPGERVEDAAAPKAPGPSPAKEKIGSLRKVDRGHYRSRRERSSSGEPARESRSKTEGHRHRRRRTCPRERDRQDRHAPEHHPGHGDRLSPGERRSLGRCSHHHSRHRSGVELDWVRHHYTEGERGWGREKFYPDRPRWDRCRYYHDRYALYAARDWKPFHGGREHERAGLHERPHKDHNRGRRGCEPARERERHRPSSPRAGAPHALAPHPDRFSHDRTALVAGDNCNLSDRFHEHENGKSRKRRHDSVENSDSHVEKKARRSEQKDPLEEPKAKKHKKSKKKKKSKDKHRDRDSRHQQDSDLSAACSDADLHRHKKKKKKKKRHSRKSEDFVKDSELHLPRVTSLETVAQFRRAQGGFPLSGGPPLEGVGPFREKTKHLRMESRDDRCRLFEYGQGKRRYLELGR
In short: (§1)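 HEK293T lysate (495 µg per sample, in Tris/CHAPS/IGEPAL buffer with protease inhibitors) was exposed in triplicate for 3 h to fragment at 200 µM or to vehicle, then to Biotin-Ahx-Ub-VS at 0.5 µM final for 1 h. Labelled DUBs were enriched on NeutrAvidin, digested with LysC and trypsin, and analysed by diaPASEF LC-MS/MS. Spectronaut label-free quantities were normalised to the global median, and values are average log2 ratios of fragment over vehicle from an unpaired t-test. Only proteins with ≥2 unique peptides were used.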

USP46 = USP46 (UniProt P62068)
Chain of USP46 (P62068 whole entry): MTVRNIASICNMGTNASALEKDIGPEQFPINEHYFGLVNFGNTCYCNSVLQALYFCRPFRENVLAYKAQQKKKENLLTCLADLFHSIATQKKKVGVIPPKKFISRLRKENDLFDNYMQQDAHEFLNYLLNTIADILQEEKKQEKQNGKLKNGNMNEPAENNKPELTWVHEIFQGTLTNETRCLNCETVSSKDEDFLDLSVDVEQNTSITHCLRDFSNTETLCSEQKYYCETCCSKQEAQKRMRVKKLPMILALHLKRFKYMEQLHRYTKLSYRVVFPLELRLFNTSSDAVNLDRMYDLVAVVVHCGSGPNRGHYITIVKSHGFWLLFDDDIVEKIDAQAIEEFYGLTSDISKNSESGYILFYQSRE
In short: as §1

USP47 = target: T2, USP47 (UniProt Q96K76)
T2 sequence (whole entry): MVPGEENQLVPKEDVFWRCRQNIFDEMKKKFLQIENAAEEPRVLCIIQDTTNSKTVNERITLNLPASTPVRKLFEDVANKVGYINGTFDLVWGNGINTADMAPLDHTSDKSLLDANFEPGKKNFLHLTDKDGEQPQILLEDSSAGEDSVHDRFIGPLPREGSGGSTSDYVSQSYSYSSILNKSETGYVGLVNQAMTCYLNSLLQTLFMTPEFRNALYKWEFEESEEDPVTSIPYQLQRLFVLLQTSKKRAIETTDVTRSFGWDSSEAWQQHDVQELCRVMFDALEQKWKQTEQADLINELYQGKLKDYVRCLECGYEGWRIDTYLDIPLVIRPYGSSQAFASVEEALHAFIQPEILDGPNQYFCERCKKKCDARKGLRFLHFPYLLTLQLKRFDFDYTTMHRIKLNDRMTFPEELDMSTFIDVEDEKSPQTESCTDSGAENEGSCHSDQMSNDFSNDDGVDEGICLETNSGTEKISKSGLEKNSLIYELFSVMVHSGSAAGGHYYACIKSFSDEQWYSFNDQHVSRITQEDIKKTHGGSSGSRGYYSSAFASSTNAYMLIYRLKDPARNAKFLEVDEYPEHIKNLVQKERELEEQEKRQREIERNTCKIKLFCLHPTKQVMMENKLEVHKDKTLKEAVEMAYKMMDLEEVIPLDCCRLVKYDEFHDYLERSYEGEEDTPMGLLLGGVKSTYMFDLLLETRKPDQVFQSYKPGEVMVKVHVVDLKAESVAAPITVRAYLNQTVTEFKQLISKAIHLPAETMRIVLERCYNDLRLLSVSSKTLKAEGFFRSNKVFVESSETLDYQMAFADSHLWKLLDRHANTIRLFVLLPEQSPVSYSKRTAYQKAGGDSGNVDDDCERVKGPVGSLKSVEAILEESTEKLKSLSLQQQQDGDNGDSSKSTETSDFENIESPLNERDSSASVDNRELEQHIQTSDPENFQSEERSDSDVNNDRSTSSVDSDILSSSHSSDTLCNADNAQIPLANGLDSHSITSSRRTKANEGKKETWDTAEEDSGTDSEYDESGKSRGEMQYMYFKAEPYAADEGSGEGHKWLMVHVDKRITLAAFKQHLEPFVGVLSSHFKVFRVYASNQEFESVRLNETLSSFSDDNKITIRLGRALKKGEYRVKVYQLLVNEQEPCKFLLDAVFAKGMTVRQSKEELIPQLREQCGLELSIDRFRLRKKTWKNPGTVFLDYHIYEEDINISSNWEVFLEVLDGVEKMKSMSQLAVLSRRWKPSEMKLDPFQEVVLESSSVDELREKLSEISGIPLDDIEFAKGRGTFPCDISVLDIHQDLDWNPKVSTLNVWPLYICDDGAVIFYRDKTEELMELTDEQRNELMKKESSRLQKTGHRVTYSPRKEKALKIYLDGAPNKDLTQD
In short: as §1

USP48 = target: T3, USP48 (UniProt Q86UV5)
T3 sequence (whole entry): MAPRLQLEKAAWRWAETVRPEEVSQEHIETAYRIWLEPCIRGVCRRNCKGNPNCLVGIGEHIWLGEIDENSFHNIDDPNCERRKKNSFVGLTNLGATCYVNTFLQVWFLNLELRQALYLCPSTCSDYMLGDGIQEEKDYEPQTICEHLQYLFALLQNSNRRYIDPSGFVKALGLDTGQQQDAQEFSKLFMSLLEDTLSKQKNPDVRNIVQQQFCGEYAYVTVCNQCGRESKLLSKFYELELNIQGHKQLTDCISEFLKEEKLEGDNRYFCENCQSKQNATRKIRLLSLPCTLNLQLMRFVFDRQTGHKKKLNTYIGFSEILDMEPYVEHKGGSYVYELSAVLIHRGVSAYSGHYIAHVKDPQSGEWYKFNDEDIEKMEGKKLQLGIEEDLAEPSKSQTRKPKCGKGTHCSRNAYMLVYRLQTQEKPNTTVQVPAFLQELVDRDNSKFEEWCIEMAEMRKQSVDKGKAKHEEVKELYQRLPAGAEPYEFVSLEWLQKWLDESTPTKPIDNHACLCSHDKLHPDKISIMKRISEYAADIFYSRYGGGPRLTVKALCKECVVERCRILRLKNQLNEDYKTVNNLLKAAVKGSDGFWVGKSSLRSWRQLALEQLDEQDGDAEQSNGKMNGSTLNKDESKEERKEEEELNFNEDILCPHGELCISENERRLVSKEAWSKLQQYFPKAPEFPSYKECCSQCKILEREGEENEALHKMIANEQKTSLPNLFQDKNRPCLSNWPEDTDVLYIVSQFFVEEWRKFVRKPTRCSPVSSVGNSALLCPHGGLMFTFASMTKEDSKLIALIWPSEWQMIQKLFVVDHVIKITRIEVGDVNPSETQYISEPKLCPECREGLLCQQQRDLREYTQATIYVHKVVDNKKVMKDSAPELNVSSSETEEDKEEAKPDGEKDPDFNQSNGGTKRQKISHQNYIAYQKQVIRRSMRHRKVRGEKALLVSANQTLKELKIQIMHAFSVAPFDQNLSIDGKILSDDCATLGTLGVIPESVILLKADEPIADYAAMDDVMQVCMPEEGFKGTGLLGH
In short: as §1

USP5 = target: T4, USP5 (UniProt P45974)
T4 sequence (whole entry): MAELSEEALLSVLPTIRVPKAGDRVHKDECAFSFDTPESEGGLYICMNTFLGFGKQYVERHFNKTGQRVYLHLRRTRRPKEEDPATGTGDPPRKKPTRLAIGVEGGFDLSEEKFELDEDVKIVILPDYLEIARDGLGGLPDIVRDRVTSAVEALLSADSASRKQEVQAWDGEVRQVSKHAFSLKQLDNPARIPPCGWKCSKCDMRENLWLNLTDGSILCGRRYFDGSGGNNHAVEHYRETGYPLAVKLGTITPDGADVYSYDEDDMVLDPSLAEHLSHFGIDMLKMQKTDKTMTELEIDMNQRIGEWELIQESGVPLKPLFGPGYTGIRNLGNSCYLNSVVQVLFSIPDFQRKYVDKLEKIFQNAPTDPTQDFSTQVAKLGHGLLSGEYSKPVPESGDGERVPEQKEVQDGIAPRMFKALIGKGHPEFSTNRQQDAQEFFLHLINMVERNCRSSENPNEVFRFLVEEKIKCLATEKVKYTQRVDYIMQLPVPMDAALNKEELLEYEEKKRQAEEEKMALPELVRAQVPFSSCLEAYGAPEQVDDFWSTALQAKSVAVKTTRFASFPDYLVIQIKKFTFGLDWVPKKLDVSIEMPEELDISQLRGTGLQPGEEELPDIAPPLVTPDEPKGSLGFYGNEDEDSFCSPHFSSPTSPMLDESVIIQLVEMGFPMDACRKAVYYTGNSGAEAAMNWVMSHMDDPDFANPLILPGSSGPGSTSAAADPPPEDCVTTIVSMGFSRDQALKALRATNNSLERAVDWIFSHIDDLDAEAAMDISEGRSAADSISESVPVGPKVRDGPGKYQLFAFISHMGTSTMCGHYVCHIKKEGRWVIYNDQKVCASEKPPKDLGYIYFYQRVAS
In short: as §1

USP54 = USP54 (UniProt Q70EL1)
Chain of USP54 (Q70EL1 whole entry): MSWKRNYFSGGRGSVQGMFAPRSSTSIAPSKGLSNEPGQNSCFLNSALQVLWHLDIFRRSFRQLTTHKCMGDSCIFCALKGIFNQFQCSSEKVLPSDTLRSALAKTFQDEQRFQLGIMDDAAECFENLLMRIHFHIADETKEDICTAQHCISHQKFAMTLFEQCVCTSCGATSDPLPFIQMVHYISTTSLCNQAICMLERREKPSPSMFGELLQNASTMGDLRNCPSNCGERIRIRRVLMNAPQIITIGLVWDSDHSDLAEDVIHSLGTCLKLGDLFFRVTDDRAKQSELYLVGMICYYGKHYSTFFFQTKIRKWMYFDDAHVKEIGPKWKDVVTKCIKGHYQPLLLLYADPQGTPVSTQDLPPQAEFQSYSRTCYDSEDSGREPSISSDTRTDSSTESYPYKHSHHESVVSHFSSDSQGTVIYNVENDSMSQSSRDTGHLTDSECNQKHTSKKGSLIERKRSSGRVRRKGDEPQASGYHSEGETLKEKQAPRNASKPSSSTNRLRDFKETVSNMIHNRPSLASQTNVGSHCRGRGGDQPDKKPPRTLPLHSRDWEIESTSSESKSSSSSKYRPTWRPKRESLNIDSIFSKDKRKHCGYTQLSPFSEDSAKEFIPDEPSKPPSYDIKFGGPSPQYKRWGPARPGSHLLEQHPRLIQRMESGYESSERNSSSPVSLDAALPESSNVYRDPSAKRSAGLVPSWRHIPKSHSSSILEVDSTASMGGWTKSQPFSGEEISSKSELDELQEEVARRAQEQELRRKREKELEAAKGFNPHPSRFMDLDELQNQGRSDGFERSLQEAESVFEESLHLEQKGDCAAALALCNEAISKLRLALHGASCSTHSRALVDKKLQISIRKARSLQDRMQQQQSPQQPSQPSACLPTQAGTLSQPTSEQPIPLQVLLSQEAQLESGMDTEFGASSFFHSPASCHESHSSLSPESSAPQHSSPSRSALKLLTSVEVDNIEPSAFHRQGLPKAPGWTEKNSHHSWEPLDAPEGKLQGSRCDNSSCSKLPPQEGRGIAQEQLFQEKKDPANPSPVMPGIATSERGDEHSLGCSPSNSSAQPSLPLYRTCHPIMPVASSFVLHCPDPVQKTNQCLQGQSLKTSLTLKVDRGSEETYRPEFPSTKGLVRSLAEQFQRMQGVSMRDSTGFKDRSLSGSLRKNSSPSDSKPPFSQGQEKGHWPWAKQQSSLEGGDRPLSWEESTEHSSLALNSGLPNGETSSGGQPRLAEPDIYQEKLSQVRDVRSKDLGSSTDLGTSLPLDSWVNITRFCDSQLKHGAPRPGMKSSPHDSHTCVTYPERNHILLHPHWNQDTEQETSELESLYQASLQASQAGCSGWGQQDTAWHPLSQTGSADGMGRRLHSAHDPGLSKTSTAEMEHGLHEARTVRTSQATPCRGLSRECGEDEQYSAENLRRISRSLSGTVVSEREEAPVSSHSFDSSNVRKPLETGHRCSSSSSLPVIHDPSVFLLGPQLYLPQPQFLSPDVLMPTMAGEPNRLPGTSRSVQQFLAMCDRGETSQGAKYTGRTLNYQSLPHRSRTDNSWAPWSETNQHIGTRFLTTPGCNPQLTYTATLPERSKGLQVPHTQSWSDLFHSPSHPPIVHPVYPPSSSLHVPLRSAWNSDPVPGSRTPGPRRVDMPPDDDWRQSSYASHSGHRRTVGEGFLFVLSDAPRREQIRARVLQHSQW
In short: as §1

USP7 = USP7 (UniProt Q93009)
Chain of USP7 (Q93009 whole entry, looked up): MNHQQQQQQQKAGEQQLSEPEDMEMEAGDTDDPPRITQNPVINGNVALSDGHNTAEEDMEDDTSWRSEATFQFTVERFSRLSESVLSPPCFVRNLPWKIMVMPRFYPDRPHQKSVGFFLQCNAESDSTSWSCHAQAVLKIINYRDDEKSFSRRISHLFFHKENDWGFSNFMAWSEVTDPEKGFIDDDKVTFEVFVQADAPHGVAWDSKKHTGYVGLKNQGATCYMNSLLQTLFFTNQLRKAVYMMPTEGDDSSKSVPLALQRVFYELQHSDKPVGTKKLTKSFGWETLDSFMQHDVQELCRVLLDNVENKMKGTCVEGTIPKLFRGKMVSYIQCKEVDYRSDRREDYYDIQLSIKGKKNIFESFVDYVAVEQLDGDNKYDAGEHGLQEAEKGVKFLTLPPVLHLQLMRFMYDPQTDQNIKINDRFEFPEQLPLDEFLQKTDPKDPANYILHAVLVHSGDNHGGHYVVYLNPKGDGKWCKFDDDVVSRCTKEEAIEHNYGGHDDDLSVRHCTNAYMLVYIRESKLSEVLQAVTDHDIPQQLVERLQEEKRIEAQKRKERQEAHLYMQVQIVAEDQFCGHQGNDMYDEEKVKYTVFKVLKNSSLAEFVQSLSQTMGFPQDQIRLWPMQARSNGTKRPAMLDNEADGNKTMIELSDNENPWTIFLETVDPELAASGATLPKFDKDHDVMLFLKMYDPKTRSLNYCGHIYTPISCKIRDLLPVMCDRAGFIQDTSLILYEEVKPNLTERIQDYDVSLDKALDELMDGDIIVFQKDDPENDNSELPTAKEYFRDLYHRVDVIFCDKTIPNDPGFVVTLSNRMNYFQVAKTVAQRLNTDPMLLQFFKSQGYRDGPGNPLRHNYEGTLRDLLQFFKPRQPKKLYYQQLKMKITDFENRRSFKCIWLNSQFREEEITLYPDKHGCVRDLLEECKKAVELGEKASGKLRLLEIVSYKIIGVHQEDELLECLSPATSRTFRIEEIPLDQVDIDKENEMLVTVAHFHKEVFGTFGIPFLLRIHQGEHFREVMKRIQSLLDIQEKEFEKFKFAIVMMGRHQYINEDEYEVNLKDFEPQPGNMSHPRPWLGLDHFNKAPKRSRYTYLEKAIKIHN
In short: as §1

USP8 = target: T5, USP8 (UniProt P40818)
T5 sequence (whole entry): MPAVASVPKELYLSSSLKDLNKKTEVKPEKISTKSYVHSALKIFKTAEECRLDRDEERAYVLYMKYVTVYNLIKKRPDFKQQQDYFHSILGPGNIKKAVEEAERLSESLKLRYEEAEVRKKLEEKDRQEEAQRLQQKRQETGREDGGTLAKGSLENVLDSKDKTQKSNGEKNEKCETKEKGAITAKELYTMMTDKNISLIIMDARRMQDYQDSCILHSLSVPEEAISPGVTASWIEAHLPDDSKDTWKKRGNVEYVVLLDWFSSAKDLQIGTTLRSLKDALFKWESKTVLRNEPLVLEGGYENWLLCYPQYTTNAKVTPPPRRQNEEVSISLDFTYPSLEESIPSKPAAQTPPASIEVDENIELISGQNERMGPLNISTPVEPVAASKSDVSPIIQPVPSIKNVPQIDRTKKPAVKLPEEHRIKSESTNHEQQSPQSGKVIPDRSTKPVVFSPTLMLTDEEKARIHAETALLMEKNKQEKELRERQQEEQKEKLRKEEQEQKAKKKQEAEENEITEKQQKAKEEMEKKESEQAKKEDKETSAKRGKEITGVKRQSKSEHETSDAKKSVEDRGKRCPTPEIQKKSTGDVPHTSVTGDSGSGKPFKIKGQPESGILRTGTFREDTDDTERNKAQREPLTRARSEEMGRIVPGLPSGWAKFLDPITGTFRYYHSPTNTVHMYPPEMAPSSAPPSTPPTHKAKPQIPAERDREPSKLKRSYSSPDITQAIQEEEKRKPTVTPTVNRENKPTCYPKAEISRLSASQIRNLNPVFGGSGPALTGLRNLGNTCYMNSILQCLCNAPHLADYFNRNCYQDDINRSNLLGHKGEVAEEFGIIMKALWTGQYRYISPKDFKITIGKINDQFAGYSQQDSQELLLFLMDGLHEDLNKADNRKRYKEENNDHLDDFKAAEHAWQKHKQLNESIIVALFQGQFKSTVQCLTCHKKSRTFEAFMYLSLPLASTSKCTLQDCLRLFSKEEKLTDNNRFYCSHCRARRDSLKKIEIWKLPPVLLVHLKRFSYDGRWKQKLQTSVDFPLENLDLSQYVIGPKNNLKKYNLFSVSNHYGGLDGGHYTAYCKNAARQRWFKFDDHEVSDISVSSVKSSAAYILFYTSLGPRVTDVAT
In short: as §1

Measured: log2 ratio of Biotin-Ahx-Ub-VS probe labelling

CN(Cc1nc2ccccc2[nH]1)C(=O)CCl.Cl
active: USP48 -1.14 | USP7 -1.36
inactive: USP42 0.698 | USP46 -0.254 | USP47 -0.178 | USP5 0.118 | USP54 -0.517 | USP8 -0.0998
